Consider 29 molecules from the supplement of paper PMC13380429.

The structures appear in SMILES notation.

The subject of assay [1] is Vero E6 infected with SARS-CoV-2. Description: morphology score (similarity to uninfected cells); higher = more like uninfected cells. The note with it: 24 h.
For assay [2] the test system is unchanged. Description: SARS-CoV-2 infection rate relative to infected DMSO; higher = more infection, active = 60 or less. As to conditions: 24 h.

In turn, `CC1CCN(CC[C@H]2CCCN2S(=O)(=O)c2cccc(O)c2)CC1` (10 µM) returned a morphology score in assay [1] of 0.0739. In addition, in assay [2], the SARS-CoV-2 infection rate was 102% (inactive).
In turn, `[O-][n+]1cccc(CO)c1` [mepiroxol] (10 µM) yielded a morphology score in assay [1] of -0.0187. Also, in assay [2], the SARS-CoV-2 infection rate was 109% (inactive).
For `CC/C(=C(/CC)c1ccc(O)cc1)c1ccc(O)cc1` [diethylstilbestrol] (10 µM) the same measures were -0.0992 and 102% (inactive).
For `O=C1NC(=O)C(c2cnc3ccccn23)=C1c1cn2c3c(cc(F)cc13)CN(C(=O)N1CCCCC1)CC2` (10 µM), the morphology score in assay [1] was -0.436. The SARS-CoV-2 infection rate in assay [2] was 105% (inactive).
For `O=C1C[C@@]2(C(=O)N1)C(=O)N(Cc1ccc(Br)cc1F)C(=O)c1cccn12` [ranirestat] (10 µM) the same measures were 0.148 and 94.5% (inactive).
Consider `COc1ccc(C(=O)CC2(O)C(=O)Nc3c(Cl)ccc(Cl)c32)cc1` (stereo not drawn) (0.833333 µM), for which, in assay [1], the morphology score was found to be 0.00554. Moreover, the SARS-CoV-2 infection rate in assay [2] is 95% (inactive).
For `COc1ccc2[nH]c([S+]([O-])Cc3ncc(C)c(OC)c3C)nc2c1` (stereo not drawn) [omeprazole] (10 µM) the same measures were 0.0924 and 104% (inactive).
In the case of `CCCCCCCCCCCCCCCC(=O)OC[C@H](O)[C@H]1OC(=O)C(O)=C1O` [L-ascorbyl-6-palmitate] (10 µM), the morphology score in assay [1] is -0.0423. In addition, the SARS-CoV-2 infection rate in assay [2] was 112% (inactive).
In the case of `COc1cc2c3cc1Oc1cc(ccc1O)C[C@@H]1c4c(cc(OC)c(O)c4Oc4ccc(cc4)C[C@@H]3N(C)CC2)CC[N+]1(C)C` [tubocurarine] (10 µM), the morphology score in assay [1] was -0.0274. In addition, the SARS-CoV-2 infection rate in assay [2] is 110% (inactive).
For `O=C(O)c1cn(C2CC2)c2cc(N3CCNCC3)c(F)cc2c1=O` [ciprofloxacin] (10 µM) the same measures were 0.046 and 106% (inactive).
For the molecule `C[C@H](N[C@@H](CCc1ccccc1)C(=O)O)C(=O)N1CCC[C@H]1C(=O)O` [enalaprilat] (10 µM), the morphology score in assay [1] is -0.0398. In assay [2], the SARS-CoV-2 infection rate was 107% (inactive).
Take `O=C(Nc1ccc(-c2ccnc(Nc3ccc(N4CCOCC4)cc3)n2)cc1)C1CCCN1` (stereo not drawn) (10 µM): the morphology score in assay [1] was 0.607. In addition, the SARS-CoV-2 infection rate in assay [2] was 73.5% (inactive).
For `CCCCCCCCCCC(CO)CCCCCCCC` (stereo not drawn) [2-octyldodecan-1-ol] (10 µM) the same measures were 0.0425 and 110% (inactive).
In the case of `Cc1nc2ccccc2n1Cc1ccc(Cl)cc1` [chlormidazole] (10 µM), the morphology score in assay [1] is -0.099. The SARS-CoV-2 infection rate in assay [2] is 118% (inactive).
Consider `CC1(C)[C@H](C(=O)O)N2C(=O)C[C@H]2S1(=O)=O` [sulbactam] (10 µM), for which, in assay [1], the morphology score was determined as 0.0596. For the same molecule, the SARS-CoV-2 infection rate in assay [2] is 113% (inactive).
In assay [1], `COc1cccc(CCc2ccccc2OCC(CN(C)C)OC(=O)CCC(=O)O)c1` (stereo not drawn) [sarpogrelate] (10 µM) showed a morphology score of 0.198. The SARS-CoV-2 infection rate in assay [2] was 100% (inactive).
In assay [1], `CCc1ccc(CCOc2ccc(CC3SC(=O)NC3=O)cc2)nc1` (stereo not drawn) [pioglitazone] (10 µM) gave a morphology score of 0.077. In addition, the SARS-CoV-2 infection rate in assay [2] is 110% (inactive).
Turning to `NC(N)=O` [urea] (10 µM), the morphology score in assay [1] was -0.168. The SARS-CoV-2 infection rate in assay [2] is 114% (inactive).
`N=C(N)Nc1ccc(Cl)cc1` [4-chlorophenylguanidine] (10 µM) showed a morphology score in assay [1] of -0.231. In addition, the SARS-CoV-2 infection rate in assay [2] was 114% (inactive).
In the case of `COc1ccc(-c2oc3c(CC=C(C)C)c(O[C@@H]4O[C@H](CO)[C@@H](O)[C@H](O)[C@H]4O)cc(O)c3c(=O)c2O[C@@H]2O[C@@H](C)[C@H](O)[C@@H](O)[C@H]2O)cc1` [icariin] (10 µM), the morphology score in assay [1] amounted to 0.141. For the same molecule, in assay [2], the SARS-CoV-2 infection rate is 106% (inactive).
In assay [1], `COc1ccc(NC(=O)c2ccc(-c3ccc(-c4noc(C)n4)cc3C)cc2)cc1OCCN(C)C` (0.833333 µM) yielded a morphology score of 0.282. In assay [2], the SARS-CoV-2 infection rate was 53% (active).
`O=C1NC(=O)/C(=C/c2ccc3nccc(-c4ccncc4)c3c2)S1` (0.833333 µM) yielded a morphology score in assay [1] of 0.151. For the same molecule, the SARS-CoV-2 infection rate in assay [2] was 108% (inactive).
In assay [1], `N[C@@H]1CONC1=O` [cycloserine-(D)] (10 µM) yielded a morphology score of 0.0631. In addition, in assay [2], the SARS-CoV-2 infection rate was 92.5% (inactive).
Regarding `C[C@@H](O[C@H]1OCCN(Cc2nn[nH]c2CN(C)C)[C@H]1c1ccc(F)cc1)c1cc(C(F)(F)F)cc(C(F)(F)F)c1` (10 µM), the morphology score in assay [1] amounted to 0.43. In addition, in assay [2], the SARS-CoV-2 infection rate is 58% (active).
In assay [1], `CCCCC1CCC(c2nc(-c3ccncc3)no2)CC1` (stereo not drawn) (10 µM) showed a morphology score of -0.00672. In addition, in assay [2], the SARS-CoV-2 infection rate was 104% (inactive).
On to `CC(C)(C)CC(C)(C)c1cc(Cc2cc(C(C)(C)CC(C)(C)C)cc(-n3nc4ccccc4n3)c2O)c(O)c(-n2nc3ccccc3n2)c1` [bisoctrizole] (10 µM), for which the morphology score in assay [1] is -0.0457. In addition, the SARS-CoV-2 infection rate in assay [2] was 114% (inactive).
In assay [1], `CC(=O)c1c(C)c2cnc(Nc3ccc(N4CCNCC4)cn3)nc2n(C2CCCC2)c1=O` [palbociclib] (10 µM) registered a morphology score of 0.0925. Also, the SARS-CoV-2 infection rate in assay [2] was 108% (inactive).
With `OC(CN1CCN(c2cccc(Cl)c2)CC1)C(c1ccccc1)c1ccccc1` (stereo not drawn) (10 µM), the morphology score in assay [1] is -0.0067. Further, the SARS-CoV-2 infection rate in assay [2] was 96.5% (inactive).
Turning to `CN1CCN(c2cccc3[nH]c(=O)oc23)CC1` [pardoprunox] (10 µM), in assay [1], the morphology score is -0.1. Besides, the SARS-CoV-2 infection rate in assay [2] is 103% (inactive).
